# Assay outcomes (PubChem)
# ssDAF12 agonist = activators of S. stercoralis DAF-12 nuclear receptor; HEK293 ssDAF-12/GRIP1 lit1-tk-luc reporter, luminescence; % of 3 µM dafachronic acid response; activation, % at 6.8 µM; 1% of 370,000 active;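 active = activation above the mean over all tested compounds plus 3 SD, cut at about 0.9% in these data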
# DAX1 inh-1 = inhibits human nuclear receptor DAX1 | inhibition, % at 6.75 µM | 0.99% of 340,000 active | P51843 | HEK293 Gal4-DAX1 luciferase reporter, luminescence;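 active = inhibition above the mean over all tested compounds plus 3 SD, cut at about 4.2% in these data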;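 also: inhibition shows as a rise in luminescence from relieved DAX1 repression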
# Target sequence (P51843 207-470 limits assumed): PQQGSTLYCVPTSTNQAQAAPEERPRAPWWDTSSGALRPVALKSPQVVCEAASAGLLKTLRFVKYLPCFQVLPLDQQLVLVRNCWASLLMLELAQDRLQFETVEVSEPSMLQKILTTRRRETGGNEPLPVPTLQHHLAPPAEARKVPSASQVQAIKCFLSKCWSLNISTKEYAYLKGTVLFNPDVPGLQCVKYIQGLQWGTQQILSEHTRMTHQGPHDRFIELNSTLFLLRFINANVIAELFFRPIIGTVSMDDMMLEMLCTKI
# hgDAF-12 ag = hgDAF-12 agonism, primary luciferase screen | HEK293 GAL4-hgDAF12 UAS-luciferase reporter, agonist luminescence; normalized to butyrate control | activation, % at 6.8 µM | 1.8% of 370,000 active | AID 687014;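 active = activation above a cutoff set at the mean of all screened compounds plus 3 SD, cut at about 10% in these data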
# hcDAF-12 act = activates DAF-12 receptor from parasite H. contortus. activation, % at 6.8 µM. 1.4% of 370,000 active. HEK293 hcDAF-12 lit1-tk-luc reporter, luminescence; 0% DMSO, 100% Δ7-dafachronic acid;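 active = activation above the mean of all tested compounds plus 3 SD, cut at about 5.5% in these data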
# FXN GAA850 act = increases GAA850 frataxin promoter reporter activity; 0.56% of 360,000 active; HEK293 lucGAA850 FXN promoter luciferase reporter, 24 h; percent of 10 µM SAHA response; AID 540364; activation, % at 6 µM;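 active = activation above the average of all compounds screened plus 3 SD, cutoff fixed separately per campaign, cut at about 7.5% in these data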
# DAX1 inh-2 = inhibitors of DAX1 repression of SF-1 activated StAR promoter | inhibition, % at 6.8 µM | AID 652010 | 1.1% of 370,000 active | HEK293T StAR-luciferase reporter, SF-1/DAX-1 repression relief;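 active = inhibition above the mean over all tested compounds plus 3 SD, cut at about 3.6% in these data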;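 also: higher inhibition means more luminescence from relief of DAX-1 repression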
# A number is an active result; - = inactive; . = no result given. The list is not random: actives were taken first. Their share in the collection is about 4.5%.
SMILES,ssDAF12 agonist,DAX1 inh-1,hgDAF-12 ag,hcDAF-12 act,FXN GAA850 act,DAX1 inh-2
Cc1ccc2c(c1)-c1c(cnn1CC(=O)O)CO2,-,-,-,-,-,-
CCOC(=O)N1CCN(C(=O)C[C@@H]2C(=O)N3CCCC4=C3[C@@]2(C(=O)OCC)CCC4)CC1,-,.,-,-,.,-
Nc1nc(SCc2ccccn2)c2ncn(C3CCCC3)c2n1,-,-,11,-,-,-
Cc1cc(Cl)c2oc(C(=O)N(CCO)Cc3ccccc3)c(C)c2c1,-,8.1,-,-,-,-
O=C(CSc1nnc(-c2cccc(F)c2)o1)N1CCOCC1,-,-,-,-,-,-
O=C(N[C@H](Cc1ccccc1)C(=O)NCc1cccc2ccccc12)[C@H]1O[C@@H](n2ccc(=O)[nH]c2=O)[C@H](O)[C@@H]1O,-,.,-,-,.,-
Cc1cc(C)cc(NCc2cc3c(cc2[N+](=O)[O-])OCO3)c1,-,-,-,-,-,-
CC(=O)Nc1ccccc1C(=O)C(=O)Nc1ccc(C)c(F)c1,-,-,-,-,-,-
c1ccc(-c2ccc(-c3nc(-c4cccnc4)no3)cc2)cc1,-,-,-,-,-,3.8
COC(=O)CN1C(=O)C(O)(CC(=O)c2ccc(C)cc2)c2cc(Br)ccc21 (stereo unspecified),-,4.5,-,-,-,-
COc1cccc(Cn2nnc(C(=O)NCCc3ccc(Cl)cc3)c2N)c1,-,5.5,-,-,-,-
Cc1cc(C)n(/N=C/c2c[nH]c3ccccc23)c(=O)c1,-,-,-,6.5,-,-
COc1ccc(CC(=O)Nc2ccc(-c3cn4ccccc4n3)cc2)cc1,-,-,-,-,-,-
COc1ccc(CC(=O)NCC2CCCN(Cc3ccc(F)cc3F)C2)cc1 (stereo unspecified),-,-,11.6,-,-,-
Cc1cc(N2CCCCC2C)nc(-c2ccccc2O)n1 (stereo unspecified),-,4.4,-,-,-,-
Cc1cc(C=C2C(=O)c3ccccc3C2=O)c(C)n1-c1ccccc1,-,-,-,-,-,-
CSCCC(C(=O)Nc1c(C)cccc1C)N1CCC(Cc2ccccc2)CC1 (stereo unspecified),-,.,-,-,.,-
CC1(C)SC(=S)N(/N=C/c2cccnc2)C1N(O)C(=O)Nc1ccccc1 (stereo unspecified),-,6.2,-,-,-,-
Clc1ccccc1/C=C/c1nc(-c2cccnc2)no1,-,-,-,-,-,-
O=C(Nc1ccc(N2CCOCC2)c(Cl)c1)c1ccc(-n2cnnc2)cc1,-,-,-,-,-,-
O=C(NCC1(c2ccccc2)CCOCC1)c1ccc(Br)o1,-,-,-,-,-,-
O=C(O[C@H]1CC[C@@]23CCCN2C(=O)CCC[C@H]3C1)N1CCCC1,-,.,-,-,.,.
Clc1cccc(-c2nnc(-c3ccno3)o2)c1,-,-,-,-,-,-
COc1ccc(-c2noc(C3CCCN(C(=O)Nc4cc(C)cc(C)c4)C3)n2)cc1 (stereo unspecified),-,.,-,-,.,-
CSC(=NC#N)N1CCN(C(=NC#N)SC)CC1,-,4.7,-,-,-,-
SMILES,ssDAF12 agonist,DAX1 inh-1,hgDAF-12 ag,hcDAF-12 act,FXN GAA850 act,DAX1 inh-2
COc1ccc(OC)c(-c2nnc(SCC(=O)N3CCCC3)o2)c1,-,4.9,-,-,-,-
O=C(Nc1ccc2nn(-c3ccccc3)nc2c1)c1cccnc1,-,-,-,-,-,-
CCOC(=O)CN1C(=O)/C(=C/c2ccccc2Br)Oc2ccccc21,-,-,-,5.6,-,-
O=C(N/N=C/C1CC2CCC1C2)C1CC1 (stereo unspecified),-,-,-,-,-,3.7
COc1ccc(S(=O)(=O)NC2CCN(C#N)CC2)cc1,-,.,-,-,.,.
O=C(Nc1ccc(N2CCOCC2)c(Cl)c1)c1ccc(F)cc1,-,5.2,-,-,-,-
COc1cc(OC)cc(C(=O)NNC(=O)CN2C(=O)NC(C)(c3ccc(C)cc3)C2=O)c1 (stereo unspecified),-,4.4,-,-,-,-
Cc1ccc(S(=O)(=O)NC(=O)Nc2ccc(N(C)C)cc2)cc1,-,-,-,-,-,-
NC(=O)c1c(N)[nH]c(C(=O)c2ccccc2)c1-c1ccccc1C(F)(F)F,-,.,-,-,.,.
O=C(CC1=NCCNC(c2ccccc2)C1)c1ccccc1O (stereo unspecified),-,-,-,5.8,-,-
COc1cccc(-c2sc3ccc(OC)cc3c2-c2cnc(N3CCOCC3)nc2)c1,-,.,10.9,-,.,-
COc1ccccc1CNC(=O)N(CCc1c(C)[nH]c2ccccc12)Cc1cccs1,-,.,-,-,.,-
O=C(/C=C/c1ccccc1)Nc1cc(NC(=O)/C=C/c2ccccc2)cc(C(=O)O)c1,-,-,-,-,-,-
O=C(Nc1ccccc1C(=O)O)c1ccc(NC(=O)C2CC2)cc1,-,-,-,-,-,-
O=S(=O)(Cc1noc(-c2ccccc2Cl)n1)c1ccccn1,-,4.9,-,-,-,-
C(=N\Nc1nc2ccccc2[nH]1)/c1ccc2c(c1)OCO2,-,8.0,-,-,-,-
O=C(NC(=S)Nc1ccc2cn[nH]c2c1)c1ccccc1,-,-,12,-,-,3.6
O=C1NC(c2ccc(Cl)cc2)=COc2ccccc21,-,-,-,-,-,-
Cc1nc2ccc(NC(=O)c3ccc(F)cc3F)cc2c(=O)[nH]1,-,.,-,-,.,-
COC(=O)[C@]12C[C@H](CC(=O)NCCc3ccccc3OC)C(=O)N(CCC3=CCCCC3)C1=C[C@H](C1CCCC1)O[C@@H]2C,-,.,-,-,.,-
Cc1ccccc1-c1nc(-c2cccnc2)no1,-,-,10,6.1,-,-
Cc1ccc(/C(N)=N/OC(=O)CCc2ccccc2)cc1,-,-,-,6.2,-,-
COc1ccc(CN2CN3CCc4ccccc4C3CS2(=O)=O)cc1 (stereo unspecified),-,.,-,-,.,-
Cc1cccc(N2C(=O)c3cccc(Oc4ccc(Cl)cc4)c3C2=O)c1,-,5.2,-,-,-,-
O=C(Nc1ccccc1NC(=O)c1csnn1)c1csnn1,-,-,-,-,-,-
CC(C)=C(C#N)c1nc2ccccc2s1,-,5.4,-,-,-,-
